The text below walks through data of a collection of fitness landscapes (doi:10.1126/science.1257360).

To fix the notation:
B1: PhoQ; a variant is named by its letters at X, in order, P23837 (parent)
chain: MKKLLRLFFPLSLRVRFLLATAAVVLVLSLAYGMVALIGYSVSFDKTTFRLLRGESNLFYTLAKWENNKLHVELPENIDKQSPTMTLIYDENGQLLWAQRDVPWLMKMIQPDWLKSNGFHEIEADVNDTSLLLSGDHSIQQQLQEVREDDDDAEMTHSVAVNVYPATSRMPKLTIVVVDTIPVELKSSYMVWSWFIYVLSANLLLVIPLLWVAAWWSLRPIEALAKEVRELEEHNRELLNPATTRELTSLVRNLNRLLKSERERYDKYRTTLTDLTHSLKTPLXXLQXXLRSLRSEKMSVSDAEPVMLEQISRISQQIGYYLHRASMRGGTLLSRELHPVAPLLDNLTSALNKVYQRKGVNISLDISPEISFVGEQNDFVEVMGNVLDNACKYCLEFVEISARQTDEHLYIVVEDDGPGIPLSKREVIFDRGQRVDTLRPGQGVGLAVAREITEQYEGKIVAGESMLGGARMEVIFGRQHSAPKDE

Whole data set: some 140,000 sequences, median “enrichment ratio after two sorts for PhoP signalling” near 0, cut for the highest 2% near 11. Shown is part of a subset that was picked to be rich in the highest values.

In the test the parent is B1. Nature of the test: enrichment ratio after two sorts for PhoP signalling (ratio (wild type AVST 3.29)); higher = more functional. The note with it: with PhoP (E. coli).
TCEG: the enrichment ratio is no more than 0.25.
Next, GWNG: no more than 0.25.
As for QLVN, the figure is no more than 0.25; as for FINA, no more than 0.25; as for ENVY, no more than 0.25.
Next, KCSG: no more than 0.25.
In the case of VEGI, the enrichment ratio is no more than 0.25.
Next, TCSI: 23.8; TCSG: 26.2; TCGL: 13.5.
As for KCSI, the figure is no more than 0.25; as for TCGI, 25; as for FCSI, no more than 0.25.
As for TCNL, the figure is 4.28; as for GMGI, no more than 0.25; as for TCIL, no more than 0.25.
Take VCSG: the enrichment ratio turned out to be 0.44.
As for MHTY, the figure is no more than 0.25; as for LARC, no more than 0.25; as for RLPH, no more than 0.25.
As for TNFS, the figure is no more than 0.25.
As for RRNI, the figure is no more than 0.25; as for GIHS, no more than 0.25; as for YGWR, no more than 0.25.
Regarding KELF, the enrichment ratio was no more than 0.25.
Next, LMEL: no more than 0.25; FVVT: no more than 0.25; HNCQ: no more than 0.25.
As for KTSH, the figure is no more than 0.25; as for QHHI, no more than 0.25; as for GMRC, no more than 0.25.
As for KCST, the figure is no more than 0.25; as for HVST, no more than 0.25; as for TCST, 24.9.
With TCVT, the enrichment ratio is no more than 0.25.
Take KSND: the enrichment ratio is no more than 0.25.
For the variant TCND, the enrichment ratio was determined as 20.6.
Take MCTV: the enrichment ratio is no more than 0.25.
Next, EWLV: no more than 0.25; MTFH: 3.3; QYHL: no more than 0.25.
Next, YKTG: no more than 0.25; SMFS: no more than 0.25.
